# PubChem BioAssay (NCI)
# This is part of a sample that, as a whole, favours compounds with a hit. Of some 79,000 tested, about 15% had one in any assay. Calls of active or inactive are those of the source. Cut-off read from the data, not from the text of the source: active = growth inhibition above about 70%; inactive = the rest.
# Test: NCI Yeast Anticancer Drug Screen. Data for the mec2-1 strain (AID 157)
# Conditions: S. cerevisiae mec2-1 strain, at 50.0 µM, stronger effect = higher value
# In short: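 Readout is yeast growth inhibition, normalised to vehicle-treated controls, in the mec2-1 strain exposed to compound.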
row,Structure (SMILES),growth inhibition
1,Cc1ccc(S(=O)(=O)N/N=C2\CCC3CC2C3(C)C)cc1 (stereo not given),2.05% (inactive)
2,CC1=C(CC2C(=O)N(c3ccccc3)S(=O)(=O)NC2C)C(=O)N(c2ccccc2)S(=O)(=O)N1C (stereo not given),4% (inactive)
3,O=C(Nc1nncs1)c1ccncc1,-5.75% (inactive)
4,Cc1c(Cl)cccc1NC(=O)C1CC(Br)C(Br)CC1C(=O)O (stereo not given),6.7% (inactive)
5,CCN(CC)CCCNc1cc(OC)c(Cl)c2cccnc12,9.1% (inactive)
6,Cc1ccc(C(=O)NO)cc1,-5.6% (inactive)
7,NC(N)=NS(=O)(=O)c1ccc(NC(=O)c2cccc3c(N)c4ccccc4nc23)cc1,5.95% (inactive)
8,CCCCCCCSCC1OC(n2cnc3c(N)ncnc32)C(O)C1O (stereo not given),11.1% (inactive)
9,C=CC1CC1(Cl)Cl (stereo not given),12.8% (inactive)
10,CC1=C/C(=C(/c2cccc(S(=O)(=O)O)c2)c2cc(C)c(O)c(C(=O)O)c2)C=C(C(=O)O)C1=O,-21.8% (inactive)
11,Cc1nn(-c2ccccc2)c2c1N=C(C(=O)O)CC(c1ccccc1)=N2,25.9% (inactive)
12,O=C1C[CH]([Ge](=[O])[O][Ge](=[O])[CH]2CC(=O)NC(=O)N2)NC(=O)N1 (stereo not given),18.2% (inactive)
13,O=c1cccccc1Cl,-41.6% (inactive)
14,COc1cccc(NC(=S)/C(=C(/[O-])c2ccc([N+](=O)[O-])cc2)[n+]2cccc3ccccc32)c1,19.2% (inactive)
15,CC1(C)N=C(/C(Cl)=[N+](/[O-])C(=O)c2ccc(F)cc2)C(C)(C)N1O,-35.3% (inactive)
16,CC1(C)CC([N+](C)(C)CCCCCC[N+](C)(C)C2CC(C)(C)N(O)C(C)(C)C2)CC(C)(C)N1O,0.45% (inactive)
17,CCOC(=O)CC(=O)Nc1cc(C)cc(C)n1,14.5% (inactive)
18,COC(=O)NC(Cc1ccccc1)NC(=O)OC(C)(C)C (stereo not given),-46% (inactive)
19,CCCNc1cc2c(cc1Br)-c1ccccc1C2=O,-3% (inactive)
20,Oc1ccccc1C=Nc1ccc(I)cc1.Oc1ccccc1C=Nc1ccc(I)cc1.[Co],23.1% (inactive)

row,Structure (SMILES),growth inhibition
1,CC1=C(C)CC2C(=O)c3c(O)ccc(O)c3C(=O)C2C1 (stereo not given),44.9% (inactive)
2,COc1ccc(Cc2ccccc2)cc1,-13.2% (inactive)
3,O=C(COc1ccc(Cl)cc1)Nc1nccs1,32% (inactive)
4,Cc1cc(Cl)c(Cl)cc1Cl,5.7% (inactive)
5,COC(=O)c1cc(OC)c(O)c(OC)c1,-0.4% (inactive)
6,OCc1cc(Cl)cc(Cc2cc(Cl)cc(Cc3cc(Cl)cc(Cc4cc(Cl)cc(Cc5cc(Cl)cc(CO)c5O)c4O)c3O)c2O)c1O,-17.4% (inactive)
7,O=C(Cc1ccccc1)c1c[nH]c2c(O)ccc(O)c12,-9.25% (inactive)
8,CCCC(=O)OCC(C)(C)CC(C)C,-57.9% (inactive)
9,CC(=O)NC1C(O)C(NC(C)=O)C(OC(C)=O)C(OC(C)=O)C1OC(C)=O (stereo not given),-9.7% (inactive)
10,O=C(NC1C2CC3CC(C2)CC1C3)c1cc(/C=C/c2ccccc2)[nH]c(=S)n1 (stereo not given),2.35% (inactive)
11,CCCCCCCCCCCCCCCCCC(=O)O,-17.4% (inactive)
12,[O-][N+]1(CC[N+]2([O-])CCCCC2)CCCCC1,-4.9% (inactive)
13,C=CCS(=O)(=O)c1ccc(Cl)cc1,2.25% (inactive)
14,CC(C)C1OC2(CCCCC2)OCC1(C)C (stereo not given),14.8% (inactive)
15,CC(=O)Oc1ccc(NCNc2ccc(OC(C)=O)cc2)cc1,0.95% (inactive)
16,CC1S(=O)(=O)OCCCOS1(=O)=O,-19.2% (inactive)
17,Cc1cc(N(CCC#N)CCC#N)ccc1/C=C(\NC(=O)/C=C/c1ccccc1)C(=O)N=[N+]=[N-],-31.9% (inactive)
18,CC1CC(c2ccccc2)S(=O)(=O)O1 (stereo not given),-4.3% (inactive)
19,Cc1ccc(-c2cc(=O)c3cc(C)c(C)c(C(=O)O)c3o2)cc1,0.25% (inactive)
20,Cc1ccc(S(=O)(=O)NCNS(=O)(=O)c2ccc(C)cc2)cc1,-7% (inactive)

# Test: NCI Yeast Anticancer Drug Screen. Data for the sgs1 mgt1 strain (AID 161);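 note: 0% = growth of cultures given vehicle only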
# Conditions: S. cerevisiae sgs1 mgt1 strain, at 50.0 µM, stronger effect = higher value
# In short: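 Percent growth inhibition was derived by comparing compound-exposed mutant yeast with vehicle-exposed cultures. The strain carries alterations in DNA damage repair.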
row,Structure (SMILES),growth inhibition
1,Cc1ccc(S(=O)(=O)N/N=C2\CCC3CC2C3(C)C)cc1 (stereo not given),-14.2% (inactive)
2,CC1=C(CC2C(=O)N(c3ccccc3)S(=O)(=O)NC2C)C(=O)N(c2ccccc2)S(=O)(=O)N1C (stereo not given),-14% (inactive)
3,O=C(Nc1nncs1)c1ccncc1,-13.2% (inactive)
4,Cc1c(Cl)cccc1NC(=O)C1CC(Br)C(Br)CC1C(=O)O (stereo not given),1.5% (inactive)
5,CCN(CC)CCCNc1cc(OC)c(Cl)c2cccnc12,38% (inactive)
6,Cc1ccc(C(=O)NO)cc1,7.65% (inactive)
7,NC(N)=NS(=O)(=O)c1ccc(NC(=O)c2cccc3c(N)c4ccccc4nc23)cc1,-0.2% (inactive)
8,CCCCCCCSCC1OC(n2cnc3c(N)ncnc32)C(O)C1O (stereo not given),11.4% (inactive)
9,C=CC1CC1(Cl)Cl (stereo not given),-4.75% (inactive)
10,CC1=C/C(=C(/c2cccc(S(=O)(=O)O)c2)c2cc(C)c(O)c(C(=O)O)c2)C=C(C(=O)O)C1=O,-3.7% (inactive)
11,Cc1nn(-c2ccccc2)c2c1N=C(C(=O)O)CC(c1ccccc1)=N2,23.9% (inactive)
12,O=C1C[CH]([Ge](=[O])[O][Ge](=[O])[CH]2CC(=O)NC(=O)N2)NC(=O)N1 (stereo not given),25.1% (inactive)
13,O=c1cccccc1Cl,20.9% (inactive)
14,COc1cccc(NC(=S)/C(=C(/[O-])c2ccc([N+](=O)[O-])cc2)[n+]2cccc3ccccc32)c1,22.1% (inactive)
15,CC1(C)N=C(/C(Cl)=[N+](/[O-])C(=O)c2ccc(F)cc2)C(C)(C)N1O,-27.2% (inactive)
16,CC1(C)CC([N+](C)(C)CCCCCC[N+](C)(C)C2CC(C)(C)N(O)C(C)(C)C2)CC(C)(C)N1O,14.9% (inactive)
17,CCOC(=O)CC(=O)Nc1cc(C)cc(C)n1,9.5% (inactive)
18,COC(=O)NC(Cc1ccccc1)NC(=O)OC(C)(C)C (stereo not given),-20.5% (inactive)
19,CCCNc1cc2c(cc1Br)-c1ccccc1C2=O,-10.2% (inactive)
20,Oc1ccccc1C=Nc1ccc(I)cc1.Oc1ccccc1C=Nc1ccc(I)cc1.[Co],18.6% (inactive)

row,Structure (SMILES),growth inhibition
1,CC1=C(C)CC2C(=O)c3c(O)ccc(O)c3C(=O)C2C1 (stereo not given),52% (inactive)
2,COc1ccc(Cc2ccccc2)cc1,17.4% (inactive)
3,O=C(COc1ccc(Cl)cc1)Nc1nccs1,26.6% (inactive)
4,Cc1cc(Cl)c(Cl)cc1Cl,-6.5% (inactive)
5,COC(=O)c1cc(OC)c(O)c(OC)c1,16.6% (inactive)
6,OCc1cc(Cl)cc(Cc2cc(Cl)cc(Cc3cc(Cl)cc(Cc4cc(Cl)cc(Cc5cc(Cl)cc(CO)c5O)c4O)c3O)c2O)c1O,-9.35% (inactive)
7,O=C(Cc1ccccc1)c1c[nH]c2c(O)ccc(O)c12,-12.3% (inactive)
8,CCCC(=O)OCC(C)(C)CC(C)C,-10.5% (inactive)
9,CC(=O)NC1C(O)C(NC(C)=O)C(OC(C)=O)C(OC(C)=O)C1OC(C)=O (stereo not given),4.1% (inactive)
10,O=C(NC1C2CC3CC(C2)CC1C3)c1cc(/C=C/c2ccccc2)[nH]c(=S)n1 (stereo not given),13.1% (inactive)
11,CCCCCCCCCCCCCCCCCC(=O)O,0.1% (inactive)
12,[O-][N+]1(CC[N+]2([O-])CCCCC2)CCCCC1,1.7% (inactive)
13,C=CCS(=O)(=O)c1ccc(Cl)cc1,-20.5% (inactive)
14,CC(C)C1OC2(CCCCC2)OCC1(C)C (stereo not given),8.25% (inactive)
15,CC(=O)Oc1ccc(NCNc2ccc(OC(C)=O)cc2)cc1,-3.2% (inactive)
16,CC1S(=O)(=O)OCCCOS1(=O)=O,-9.95% (inactive)
17,Cc1cc(N(CCC#N)CCC#N)ccc1/C=C(\NC(=O)/C=C/c1ccccc1)C(=O)N=[N+]=[N-],-44.9% (inactive)
18,CC1CC(c2ccccc2)S(=O)(=O)O1 (stereo not given),-3.7% (inactive)
19,Cc1ccc(-c2cc(=O)c3cc(C)c(C)c(C(=O)O)c3o2)cc1,10.8% (inactive)
20,Cc1ccc(S(=O)(=O)NCNS(=O)(=O)c2ccc(C)cc2)cc1,2.05% (inactive)
